Results taken from PubChem BioAssay (NCATS).
“And” between values parts separate entries of the source, which are not always exact repeats. Identical values can stand only once. Inconclusive results are not listed. Entries that show only a call come without a potency. The source made the active and inactive calls. Calls come from the whole dose curve; as a rule, active = well fitted curve in the direction sought with a large enough effect; inconclusive = small, poorly fitted or top-dose-only effect, or another doubt; inactive = no such curve, though single readings can be large; an effect the other way counts as inactive or inconclusive.

Tests used:
[1] = molecular target: Calcium and integrin-binding protein 1 (Homo sapiens) (UniProt Q99828); assay: Primary qHTS for Identification of Calcium Integrin Binding Protein 1 (CIB1) Competitor (AID 1508620);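 note: GST tagged CIB1 binding a fluorescein labelled alphaIIb integrin peptide tracer; top concentration of the series differs between compounds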
Outline: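 Fluorescence polarization competition: CIB1-GST (1 uM final) preincubated with compound 15 min at room temperature, then FITC-labeled alphaIIb peptide (100 nM final) added for another 15 min. Polarization read at Ex 480/Em 540.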

[2] = Primary qHTS for inhibitors of nuclear receptor binding SET domain protein 2 (NSD2) in an isogenic RCH-ACV NSD2 p.E1099K mutant (9B) (AID 1645876); note: nearly all actives have a fitted effect of over 70% in size; note: potency is the fitted concentration of half-maximal effect
[3] = Primary qHTS for inhibitors of nuclear receptor binding SET domain protein 2 (NSD2) in an RCH-ACV wild type WT cells (2C) (AID 1645877); note: nearly all actives have a fitted effect of over 70% in size; note: potency is the fitted concentration of half-maximal effect

Calcium and integrin-binding protein 1 (Homo sapiens), sequence (Q99828 whole entry, looked up): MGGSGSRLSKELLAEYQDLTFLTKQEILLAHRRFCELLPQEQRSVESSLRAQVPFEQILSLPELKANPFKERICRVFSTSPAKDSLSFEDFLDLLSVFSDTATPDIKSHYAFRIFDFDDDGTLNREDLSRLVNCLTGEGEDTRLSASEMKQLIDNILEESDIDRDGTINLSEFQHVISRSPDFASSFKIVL

CO[C@H]1[C@@H](O)[C@H](O[C@H]2CC[C@@]3(C)C(CCC4C3CC[C@]35COC6(COC(=O)C6)C3CCC45O)C2)O[C@@H](C)[C@@H]1OC1OC(CO)C(OC2OC(CO)C(O)C(O)C2O)C(O)C1O (stereo not given in full)
Potency [1]: inactive
Potency [2]: 3.88 µM (active)
Potency [3]: 3.88 µM (active)

C/C(=C\CCC(C)C1=CCC2(C)OC3=C(CC12)C(=O)C(O)CC3)CO (stereo not given)
Potency [1]: inactive
Potency [2]: inactive
Potency [3]: inactive

Cc1[nH]c2ccccc2c1CCNCc1ccc(/C=C/C(=O)NO)cc1
Potency [1]: inactive
Potency [2]: 18.3 nM (active) and 52.5 nM (active)
Potency [3]: 18.3 nM (active) and 52.5 nM (active)

C=C1C(=O)OC2CC(C)=C(C(C)CCCOC(C)=O)C(OC(=O)CC(C)CC)C12 (stereo not given)
Potency [1]: inactive
Potency [2]: 7.09 µM (active)
Potency [3]: 7.09 µM (active)

Cc1ccc(C)c(-c2cc(C(F)(F)F)nn2-c2ccc(S(N)(=O)=O)cc2)c1
Potency [1]: inactive
Potency [2]: 20.5 µM (active)
Potency [3]: 25.8 µM (active)

O=C(/C=C/c1ccccc1O)O[C@@H]1O[C@H](CO)[C@@H](O)[C@H](O)[C@H]1O
Potency [1]: inactive
Potency [2]: inactive
Potency [3]: inactive

CC[C@@H](C)Nc1cc(C(=O)NC2CC3CCC(C2)N3c2ccc(C(=O)C3CC3)cn2)c(C)cc1C(N)=O (stereo not given in full)
Potency [1]: inactive
Potency [2]: 0.118 µM (active)
Potency [3]: 0.132 µM (active)

COC(=O)C1=CO[C@@H](O[C@@H]2O[C@H](CO)[C@@H](O)[C@H](O)[C@H]2O)[C@H]2[C@@H]1C=C[C@]21C=C([C@H](C)OC(=O)/C=C/c2ccc(O)cc2)C(=O)O1
Potency [1]: inactive
Potency [2]: 0.383 µM (active)
Potency [3]: 0.483 µM (active)

O=C(c1c(F)ccc(NS(=O)(=O)N2CC[C@@H](F)C2)c1F)c1c[nH]c2ncc(-c3cnc(C4CC4)nc3)cc12
Potency [1]: inactive
Potency [2]: 11.8 µM (active)
Potency [3]: 11.6 µM (active)

CC(=O)OC[C@]12[C@H](OC(C)=O)C(=O)[C@@H]3[C@@H](O)[C@@]14O[C@@]3(C)COC(=O)c1cccnc1[C@@H](C)[C@H](C)C(=O)O[C@@H]([C@H](O)[C@@H]2OC(C)=O)[C@]4(C)O
Potency [1]: inactive
Potency [2]: 5.41 µM (active)
Potency [3]: 5.41 µM (active)

C=C1[C@@H](OC(C)=O)CC[C@@]2(C)[C@@H](OC(C)=O)[C@H](OC(C)=O)C3=C(C)C[C@H](OC(=O)C(C)CC)[C@@H]([C@@H](OC(C)=O)[C@H]12)C3(C)C (stereo not given in full)
Potency [1]: inactive
Potency [2]: 1.21 µM (active)
Potency [3]: 1.21 µM (active)

C[C@@H]1CC[C@]2(C(=O)O)CC[C@]3(C)C(=CCC4[C@@]5(C)CC[C@H](O)[C@](C)(C(=O)O)C5CC[C@]43C)C2[C@]1(C)O (stereo not given in full)
Potency [1]: inactive
Potency [2]: inactive
Potency [3]: inactive

CC(=O)NC(C(=O)O[C@H]1CCC(C)(C)[C@@H]2CC=C3C(=O)OCC3(O)[C@@]12C)C(C)C (stereo not given in full)
Potency [1]: inactive
Potency [2]: 8.01 µM (active)
Potency [3]: 12.7 µM (active)

CN(CC1COCCO1)S(=O)(=O)Nc1ccc2ccc3ncc(-c4cnn(C)c4)cc3c(=O)c2c1 (stereo not given)
Potency [1]: inactive
Potency [2]: 5.15 µM (active)
Potency [3]: 9.16 µM (active)

CC(=O)O[C@H]1CC2C(COC(=O)CC(C)C)=CO[C@@H](OC(=O)CC(C)C)C2[C@]12CO2 (stereo not given in full)
Potency [1]: inactive
Potency [2]: 7.96 µM (active)
Potency [3]: 3.55 µM (active)

C=C(COC(=O)C(O)C(O)CN)C12OC1C1(C)C(=CC2=O)C(O)C(O)CC1C (stereo not given)
Potency [1]: inactive
Potency [2]: inactive
Potency [3]: inactive

Nc1nc2c(nc(Br)n2[C@@H]2O[C@@H]3COP(=O)(O)O[C@H]3[C@H]2O)c(=O)[nH]1
Potency [1]: inactive
Potency [2]: inactive
Potency [3]: inactive

COc1cc(CCC2=NN=C(NC(=O)c3ccc(N4C[C@@H](C)N[C@@H](C)C4)cc3)C2)cc(OC)c1
Potency [1]: inactive
Potency [2]: 5.78 µM (active)
Potency [3]: 5.78 µM (active)

CC(=O)OC1[C@H]2[C@@H](C[C@@H](C)[C@@H]3C=CC(=O)[C@@]13C)OC(=O)[C@@H]2C (stereo not given in full)
Potency [1]: inactive
Potency [2]: 10.3 µM (active)
Potency [3]: 7.28 µM (active)

CCc1c[nH]c2ncnc(N3CC[C@](N)(CNC(=O)c4ccc(F)cc4F)C3)c12
Potency [1]: inactive
Potency [2]: 1.63 µM (active)
Potency [3]: 3.65 µM (active)
